# Only a selection was taken, and hits are over-represented in it overall.
# Dicer processing: blocks human Dicer maturation of pre-miR-21 | cat-ELCCA pre-miR-21 Dicer processing, chemiluminescence; active compounds read high | z-score at 25 µM | Q9UPY3 | hit rate 6% among 47,000; in the data active = z-score above about 3, passing the limit was not always enough;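 note: plate controls were vehicle for no effect and no enzyme for full effect; higher signal means more uncleaved substrate so more Dicer inhibition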
# Target sequence (Q9UPY3 whole entry, looked up): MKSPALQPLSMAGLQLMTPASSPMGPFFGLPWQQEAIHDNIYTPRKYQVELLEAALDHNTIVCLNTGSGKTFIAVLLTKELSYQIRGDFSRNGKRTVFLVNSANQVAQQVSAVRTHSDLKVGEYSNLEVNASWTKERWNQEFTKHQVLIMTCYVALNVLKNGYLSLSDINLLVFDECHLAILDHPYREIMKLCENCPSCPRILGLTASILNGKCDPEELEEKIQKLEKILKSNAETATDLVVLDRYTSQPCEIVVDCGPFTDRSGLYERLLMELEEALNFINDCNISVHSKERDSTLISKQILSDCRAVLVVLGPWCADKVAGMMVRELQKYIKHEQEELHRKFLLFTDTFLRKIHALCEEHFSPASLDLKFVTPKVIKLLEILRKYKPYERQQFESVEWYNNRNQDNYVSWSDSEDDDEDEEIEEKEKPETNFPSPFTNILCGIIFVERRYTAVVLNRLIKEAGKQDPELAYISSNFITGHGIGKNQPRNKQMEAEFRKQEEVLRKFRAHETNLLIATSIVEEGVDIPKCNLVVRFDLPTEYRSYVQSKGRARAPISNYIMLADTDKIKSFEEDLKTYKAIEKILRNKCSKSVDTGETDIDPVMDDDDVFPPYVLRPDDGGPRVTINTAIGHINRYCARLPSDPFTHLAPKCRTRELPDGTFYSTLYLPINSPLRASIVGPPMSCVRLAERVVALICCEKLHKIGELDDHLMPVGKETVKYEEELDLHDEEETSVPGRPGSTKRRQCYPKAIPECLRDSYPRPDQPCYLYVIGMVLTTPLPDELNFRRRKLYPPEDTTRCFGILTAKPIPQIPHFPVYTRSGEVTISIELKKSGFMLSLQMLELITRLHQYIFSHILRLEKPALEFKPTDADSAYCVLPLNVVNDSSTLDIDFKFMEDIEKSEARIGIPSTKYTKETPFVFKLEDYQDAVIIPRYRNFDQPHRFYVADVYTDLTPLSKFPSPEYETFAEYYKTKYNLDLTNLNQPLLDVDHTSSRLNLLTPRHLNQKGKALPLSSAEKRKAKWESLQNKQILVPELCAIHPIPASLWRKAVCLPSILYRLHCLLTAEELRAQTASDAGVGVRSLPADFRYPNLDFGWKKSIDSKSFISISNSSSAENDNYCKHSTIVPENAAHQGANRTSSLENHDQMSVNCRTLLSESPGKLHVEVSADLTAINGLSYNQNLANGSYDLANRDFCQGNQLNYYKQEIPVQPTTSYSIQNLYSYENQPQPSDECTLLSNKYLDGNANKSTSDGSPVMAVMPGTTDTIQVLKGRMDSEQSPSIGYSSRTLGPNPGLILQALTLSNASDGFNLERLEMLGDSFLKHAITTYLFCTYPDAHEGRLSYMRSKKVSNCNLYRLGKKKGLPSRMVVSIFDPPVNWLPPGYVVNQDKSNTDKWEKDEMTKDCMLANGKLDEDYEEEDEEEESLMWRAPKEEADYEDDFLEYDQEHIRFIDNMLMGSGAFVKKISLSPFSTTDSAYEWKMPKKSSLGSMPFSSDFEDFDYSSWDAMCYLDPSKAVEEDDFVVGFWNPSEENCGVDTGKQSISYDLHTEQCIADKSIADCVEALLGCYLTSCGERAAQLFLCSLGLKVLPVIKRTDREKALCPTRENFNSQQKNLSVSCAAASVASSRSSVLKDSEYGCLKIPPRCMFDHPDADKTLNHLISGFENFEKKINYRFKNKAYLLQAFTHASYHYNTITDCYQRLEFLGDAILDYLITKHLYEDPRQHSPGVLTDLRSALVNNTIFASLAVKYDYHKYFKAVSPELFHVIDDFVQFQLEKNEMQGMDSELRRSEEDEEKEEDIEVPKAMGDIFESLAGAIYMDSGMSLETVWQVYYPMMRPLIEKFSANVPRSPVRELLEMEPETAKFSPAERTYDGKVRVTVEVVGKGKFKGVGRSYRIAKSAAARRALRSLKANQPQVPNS
# * hit, by the source's call; ! = a repeat was not active.
SMILES,Dicer processing
COC(=O)CN(C#N)c1nc(N(C)C)nc(N(C)C)n1,0.85
Cc1ccc(C)c(COc2ccc(C)nc2[N+](=O)[O-])c1,0.37
Cn1c(=O)c2c(-c3ccc(F)cc3)cc(-c3cccc(F)c3)nc2n(C)c1=O,2.2
NCCSC1CC(=O)N(c2ccc(Cl)cc2)C1=O (stereo unspecified),-1.3
CCOc1ccc(NC23SCC(=O)C2CCc2ccccc23)cc1 (stereo unspecified),-0.71
CC(=O)OCC1=C(C(=O)O)N2C(=O)[C@@H](NC(=O)Cc3cccs3)[C@H]2SC1,2.6
Cc1nn2c3c(cnc2c1-c1ccccc1)C(=O)CC(c1ccc(Cl)cc1)C3 (stereo unspecified),0.4
CSc1sc(-c2ccnc(SCC(=O)c3ccccc3)n2)c(-c2ccccc2)c1C#N,0.75
CCCCOC(=O)n1c(=O)oc2ccccc21,6.6*
Cc1cc(C(=O)O)nc2ccccc12,1.8
O=C(Nc1ccc(Cl)c(-c2nc3ncccc3o2)c1)c1cc2ccccc2o1,2.3
CCOc1ccccc1C1Nc2ccc(C)cc2-c2cc(C)nn21 (stereo unspecified),4.1*
COc1ccc(C(O)c2nccn2C)cc1OC (stereo unspecified),3.5*
CS/C(=N/S(=O)(=O)c1ccc(-n2nc(C(F)(F)F)cc2-c2cccs2)cc1)N/N=C/c1ccccc1,-0.44
O=C(NNC(=S)NCC1CC1)C1CC1,3.4*
COC(=O)C1=C(C)NC2=C(C(=O)CC(c3ccc(OC)cc3)C2)C1c1ccc(OC)c(OC)c1 (stereo unspecified),2.1
CCOC(=O)NC(=S)c1ccc(OC)cc1,0.26
CCCC1=C(C(=O)OCC)C(c2ccccc2)n2c(nc3ccccc32)N1 (stereo unspecified),-0.46
COC(=O)c1ccc(C2Oc3ccccc3C3CC(c4ccccc4O)=NN32)cc1 (stereo unspecified),0.57
Cc1ccc(S(=O)(=O)OS(=O)(=O)c2ccc(C)cc2)cc1,-1
Cc1ccc2c(c1)nnn2CNc1ccc(OC(F)(F)F)cc1,2.6
N#Cc1sc(-c2ccc(F)cc2)cc1N=Cc1cccc([N+](=O)[O-])c1,0.14
Oc1ccccc1C1=NN2C(C1)c1cc(Cl)ccc1OC2c1ccsc1 (stereo unspecified),12*
COc1cccc(NC(=S)Nc2ccc(OC)c(OC)c2)c1,0.85
C#CCSc1nc(C(OC)OC)c(C(=O)OC)cc1C#N,-0.41
SMILES,Dicer processing
COc1ccc(C2=NN3C(C2)c2ccccc2OC3c2ccncc2)cc1OC (stereo unspecified),1.2
COC(=O)c1c(NC(=O)C2Cc3ccc(C)cc3C(=O)O2)sc2c1CCC2 (stereo unspecified),-0.87
CN(n1cnc2ccsc2c1=O)S(C)(=O)=O,-0.09
S=C(Nc1ccccc1)N1c2ccccc2Sc2ccccc21,0.44
CSCCC1Oc2ccc(Cl)cc2C2CC(c3ccccc3O)=NN12 (stereo unspecified),-1.1
CCCc1n(CC(O)COc2ccc(F)cc2)c2ccccc2[n+]1C (stereo unspecified),3.7*
O=c1c2ccccc2cnn1-c1ccc(F)cc1,0.98
COc1ccc(-n2cnc3ccccc3c2=O)cc1,0.4
Cn1c(-c2ccccc2)cnc1NCc1cc(Br)ccc1F,1.1
CC(=O)n1sc2nc(C)cc(C)c2c1=O,0.02
O=C1CC(c2cccs2)CC2=C1C(c1cccc(O)c1)Nc1ccccc1N2 (stereo unspecified),3.2*
O=C(CSC(=S)NNc1ccccc1)c1cccc([N+](=O)[O-])c1,-1.1
CSc1sc(C#N)c2c1/C(=N\O)CCC2,4.4*
O=C1C=C(NC2Cc3ccccc3C2)CC(c2ccccc2)C1 (stereo unspecified),-0.9
CCS(=O)(=O)Nc1cc2c(C(=O)O)c(C)n(S(=O)(=O)CC)c2cc1OC,-2
Cn1c(=O)c2c(nc(Cl)n2Cc2ccc(C(C)(C)C)cc2)n(C)c1=O,16
O=C(NCc1cc(Cl)ccc1Cl)c1cc2cccc([N+](=O)[O-])c2[nH]1,-1.8
CSc1nc(N)nc(-c2cc(Cl)cc(Cl)c2)n1,-1.4
O=C(OCc1ccccc1)c1cnc(Nc2ccc(F)cc2)nc1C(F)(F)F,-0.68
CC(C)(C)c1csc(NNC(=O)c2ccc(Cl)cc2)n1,13
NC(N)=N/N=C/c1ccc(Cl)cc1Cl,4.5*!
CCOc1cc(CNc2ncc(-c3ccc(Br)cc3)n2C)ccc1O,3.4*
Cc1cc(C)cc(Oc2c(C(F)(F)F)oc3c(CN4CCOCC4)c(O)ccc3c2=O)c1,1.4
O=C1CC(c2ccccc2)Oc2ccccc21 (stereo unspecified),0.24
Cn1c(=O)c2c(nc(N3CCCCC3)n2Cc2ccccc2F)n(C)c1=O,1.7
SMILES,Dicer processing
OC(CNCCNc1ncccc1C(F)(F)F)COc1ccc(Cl)c(Cl)c1 (stereo unspecified),-0.79
N#CC1=C(OS(=O)(=O)c2ccc(Cl)cc2)c2ccc(Cl)cc2N(S(=O)(=O)c2ccc(Cl)cc2)CC1,0.26
N#CCC(=O)NCc1ccc(F)cc1F,-0.55
N#CC(=Nc1ccc(F)cc1)C1=C(O)c2ccccc2C1=O,0.82
COC(=O)C1=C(C)NC(C)=C(C(=O)OC)C1c1cc(C(=O)OC)c(OC)cc1OC,-0.17
O=C(CSc1nc(-c2cccs2)cc(C(F)(F)F)n1)NC1CCCC1,1.3
CCc1nc(C)cn1S(=O)(=O)c1ccc(Br)c(OC)c1,2
O=C(O)CCSc1ccc2ccccc2c1,-0.85
COc1c(Br)cc([N+](=O)[O-])c(OC)c1C(=O)NC(=O)Nc1cc(C(F)(F)F)cc(C(F)(F)F)c1,4.2*
CCCC(CCC(=O)Nc1nncs1)C(=O)O (stereo unspecified),0.64
N/C(=N\NS(=O)(=O)c1ccc(Cl)cc1)c1cnccn1,-0.58
O=[N+]([O-])c1ccc(N2CCCCCCC2)cc1,1.5
C=CCC(c1ccco1)N(C(C)=O)c1ccccc1 (stereo unspecified),0.14
O=C(O)[C@H]1CCCC[C@H]1C(=O)NCCC1=CCCCC1,-0.86
O=C(c1ccc(Cl)cc1)n1c(=O)oc2ccccc21,1.3
CCOC(=O)c1cnc(C(F)(F)F)nc1Nc1ccccc1,-1.3
CCN(CC)Cc1nc2ccccc2[nH]1,3.4*
O=C(c1cc2n(n1)C(C(F)(F)F)CC(c1ccc(Cl)cc1)N2)N1CCCC1 (stereo unspecified),1.7
Cc1cc(NC(=O)c2ccc3c(c2)OCO3)no1,20
CC(C)CCN1Cc2ccccc2C1,5.1*
CCN(CC)CCn1c(C)nc2ccccc21,-0.35
O=c1oc2c(Br)cc(NS(=O)(=O)c3ccc(Cl)cc3)cc2s1,13*
Cn1c(=O)[nH]c(=O)c2c1nc(N1CCNCC1)n2CC(O)COc1ccccc1 (stereo unspecified),-1.2
Cc1n(CC(O)COc2cccc(Cl)c2)c2ccccc2[n+]1C (stereo unspecified),-1.3
c1ccc(-c2cc(N3CCOCC3)c3ccccc3n2)cc1,1.1
SMILES,Dicer processing
Cc1cccc(C(=O)Oc2ccc3oc(=O)sc3c2)c1,5.5*
CCOC(=O)C1=C(C)NC2=C(C(=O)CC(c3ccccc3)C2)C1c1cccc2ccccc12 (stereo unspecified),0.44
N#C/C(=C\NC1CCN(Cc2ccccc2)CC1)S(=O)(=O)c1ccccn1,-0.99
O=[N+]([O-])c1ccc(Sc2nnc(-c3cccc(Cl)c3)o2)nc1,0.64
COc1ccc(-c2noc(CSc3nc4ccccc4[nH]3)n2)c(OC)c1,1.4
FC(F)(F)c1[nH]ncc1-c1nnnn1-c1ccc(Cl)cc1,4.8*
Cc1nnc2n1NC(c1ccc(F)cc1)C(C(=O)Nc1ccc(Br)cc1Cl)S2 (stereo unspecified),3.4*
COc1cccc(C2Nc3ccccc3-c3cc(C)nn32)c1OC (stereo unspecified),-0.12
COc1ccccc1N1CC(=O)NC1=O,-1.3

# Assay outcomes (PubChem BioAssay)
